For 26 compounds, Inhibition results are on record in ChEMBL document CHEMBL4513146, “CO-ADD screening of Karazin Kharkiv National University (Ukraine) compounds”.

SMILES strings stand for the structures. Results with a measured potency or affinity are listed apart.

This assay has as its system Staphylococcus aureus. The conditions noted are these: Concentration 32 ug.mL-1;; ASSAY_TEST Inhibition of Bacterial Growth; detection method Absorption (OD600); MEDIA CAMHB; plate type 384well; NBS; CORNING #3640; time 18 hr.
In general, Inhibition refers to the relative decrease from the control value, in per cent. On to `O=C(CSc1nnc2c(=O)n(-c3ccc(F)c(F)c3)ccn12)c1c[nH]c2ccccc12`, for which the Inhibition turned out to be 13.28%.
The same measure for `O=C(Cn1nc2c(N3CCOCC3)nccn2c1=O)Nc1ccc(Br)cc1F`: 13.39%; for `COc1ccc(NC(=O)Cn2nc3ccc(-c4ccc(Cl)cc4)nn3c2=O)cc1OC`: -0.18%.
With `CCc1ccc(NC(=O)Cn2nc3c(Sc4ccccc4)nccn3c2=O)cc1`, the Inhibition was 6.66%.
The same measure for `CCc1ccccc1NC(=O)Cn1nc2cc(C)nc(Nc3ccc(F)cc3)n2c1=O`: 8.34%; for `Cc1nnc2ccc(S(=O)(=O)N(Cc3cccc(F)c3)c3ccc(F)cc3)cn12`: -0.57%.
The same measure for `Cc1ccc(CNC(=O)CSc2nnc3c4cc(-c5ccc(F)cc5)nn4ccn23)cc1`: 12.38%; for `COc1cccc(CNC(=O)CSc2nnc3c(=O)n(-c4ccc(F)cc4)ccn23)c1OC`: 19.94%.
Regarding `Cc1cccc(NC(=O)CSc2nnc3c4cc(-c5ccccc5)nn4ccn23)c1C`, the Inhibition is listed as -15.85%.
With `CCOC(=O)c1ccc(NC(=O)Cn2nc3c(N4CCOCC4)nccn3c2=O)cc1`, the Inhibition was 2.06%.
As to `Cc1ccc(F)cc1NC(=O)CSc1nc2ccccc2n2c(C(C)C)nnc12`, the Inhibition is 9.29%.
As for `CCC(Sc1nnc2c(=O)n(-c3cccc(OC)c3)ccn12)C(=O)Nc1cc(C)ccc1C` (stereo unspecified), the Inhibition is 5.06%.
Take `CCCCN(C)c1ccc2nnc(CCc3nc(-c4cc(OC)cc(OC)c4)no3)n2n1`: the Inhibition is on record as -6.16%.
For `COc1ccc(CN(c2ccc(F)cc2)S(=O)(=O)c2cccn3cnnc23)cc1F` the value was 11.25%; for `CC(C)(C)Sc1ccc2nn(CC(=O)Nc3ccccc3C(F)(F)F)c(=O)n2n1`, 6.28%; for `COc1ccc(NC(=O)Cn2nc3ccc(SC(C)C)nn3c2=O)cc1OC`, -2.31%.
The same measure for `Cc1cccc(NC(=O)c2ccc3nnc(SCC(=O)Nc4ccc(Br)cc4)n3c2)c1`: 11.58%.
For `CC(C)c1ccc(NC(=O)Cn2nc3ccc(SCc4ccc(Cl)cc4)nn3c2=O)cc1` the value was 4.11%; for `Cc1cccc(N(Cc2ccccc2F)S(=O)(=O)c2ccc3nncn3c2)c1`, -3.86%.
On to `O=c1c2sccc2n2c(=O)n(Cc3ccc(Cl)cc3)nc2n1Cc1cccs1`, for which the Inhibition was -8.27%.
The same measure for `N#Cc1cccc(NC(=O)Cn2nc3c4cc(-c5ccc(Cl)cc5)nn4ccn3c2=O)c1`: 2.28%; for `Cc1cccc(N(Cc2ccc(F)cc2)S(=O)(=O)c2cccn3c(C)nnc23)c1`: 15.38%.
The same measure for `Cc1ccc(CNC(=O)Cn2nc3ccc(SCc4ccc(Cl)cc4)nn3c2=O)cc1`: 11.66%.
On to `COC(=O)c1ccc(NC(=O)Cn2c(=O)c3nnc(C(C)C)n3c3ccccc32)cc1`, for which the Inhibition is given as 8.86%.
As for `COC(=O)c1ccc(NC(=O)Cn2nc3c4cc(-c5ccc(F)cc5)nn4ccn3c2=O)cc1`, the Inhibition is given as -6.17%.
The same measure for `CCc1ccccc1Sc1nccn2c(=O)n(CC(=O)Nc3ccc(Br)cc3)nc12`: -9.89%.
